Measurements reported in the supplement of paper PMC4840960.

How the values were obtained:
[1] = test system: E18 rat cortical neuron-glia co-culture; assay: fiber score / MBP score (myelination specific beyond OL differentiation) (ratio); higher = more myelination-specific MBP alignment; conditions: treatment time: 8 days (DIV5-DIV13)
Procedure, shortened: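 The measure is the ratio of fiber score to MBP score, where fiber score is continuous MBP fiber length per Olig2+ nucleus and MBP score is thresholded MBP area × intensity per Olig2+ nucleus. Primary E18 rat cortical co-cultures received library compounds at 1 or 5 µM in myelination medium from DIV5 to DIV13, then were fixed in 4 % paraformaldehyde and stained for MBP, Olig2 and DAPI before analysis of four 10X fields per well in duplicate wells.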

[2] = test system: E18 rat cortical neuron-glia co-culture; assay: myelination (MBP fiber length per Olig2+ nucleus), % of 1 µM DAPT response (DMSO = 0) (% of DAPT); higher = more myelination, active = 50 or more; conditions: treatment time: 8 days (DIV5-DIV13)
Procedure, shortened: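 The myelination value was the continuous straight MBP fiber length per Olig2+ nucleus, scaled between 0.1 % DMSO (0) and a 1 µM positive control (100). It was measured in primary E18 rat cortical co-cultures treated with library compounds at 1 or 5 µM in myelination medium from DIV5 through DIV13. Cells were fixed in 4 % paraformaldehyde and stained for MBP, Olig2 and DAPI, and four 10X fields per well were imaged in duplicate wells.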

In the case of CC(C)/N=c1\cc2n(-c3ccc(Cl)cc3)c3ccccc3nc-2cc1Nc1ccc(Cl)cc1 [Clofazimine], the “fiber score / MBP score” value ([1]; 1 µM) is reported as 0.742, the “fiber score / MBP score” value ([1]; 5 µM) is reported as 0.962 and the myelination ([2]; 1 µM) is reported as -9.19 (inactive). For the same compound, the myelination ([2]; 5 µM) was -8.06 (inactive).
For CN1CCC[C@H]1c1cccnc1 [Nicotine], the “fiber score / MBP score” value ([1]; 1 µM) was 0.761, the “fiber score / MBP score” value ([1]; 5 µM) was 1.06 and the myelination ([2]; 1 µM) was -10.1 (inactive). The myelination ([2]; 5 µM) was 2.28 (inactive).
C#C[C@]1(O)CC[C@H]2[C@@H]3CCC4=CC(=O)CC[C@@H]4[C@H]3CC[C@@]21C [Norethindrone] was tested, and the “fiber score / MBP score” value ([1]; 1 µM) was 0.894, the “fiber score / MBP score” value ([1]; 5 µM) was 0.877 and the myelination ([2]; 1 µM) was -8.89 (inactive). The myelination ([2]; 5 µM) was -10.7 (inactive).
For CNCCCC12CCC(c3ccccc31)c1ccccc12 [Maprotiline], the “fiber score / MBP score” value ([1]; 1 µM) was 0.656, the “fiber score / MBP score” value ([1]; 5 µM) was 0.581 and the myelination ([2]; 1 µM) was -27.8 (inactive). The myelination ([2]; 5 µM) was -25.1 (inactive).
With CCCc1cc(=O)[nH]c(=S)[nH]1 [Propylthiouracil] the “fiber score / MBP score” value ([1]; 1 µM) was 0.95, the “fiber score / MBP score” value ([1]; 5 µM) was 0.854 and the myelination ([2]; 1 µM) was -9.29 (inactive). For the same compound, the myelination ([2]; 5 µM) was -11.9 (inactive).
For CN1C2CCCC1CC(NC(=O)c1nn(C)c3ccccc13)C2 (configuration not stated) [Granisetron], the “fiber score / MBP score” value ([1]; 1 µM) was 0.781, the “fiber score / MBP score” value ([1]; 5 µM) was 1.1 and the myelination ([2]; 1 µM) was -10.7 (inactive). For the same compound, the myelination ([2]; 5 µM) was 1.32 (inactive).
For Nc1nc(N)nc(-c2cc(Cl)ccc2Cl)n1 [Irsogladine], the “fiber score / MBP score” value ([1]; 1 µM) was 0.913, the “fiber score / MBP score” value ([1]; 5 µM) was 0.877 and the myelination ([2]; 1 µM) was -14.2 (inactive). For the same compound, the myelination ([2]; 5 µM) was -20.9 (inactive).
For Clc1ccc(COC(Cn2ccnc2)c2ccc(Cl)cc2Cl)c(Cl)c1 (configuration not stated) [Miconazole], the “fiber score / MBP score” value ([1]; 1 µM) was 0.482 and the myelination ([2]; 1 µM) was -12.3 (inactive).
For CS(=O)(=O)c1ccc(-c2cc(Br)sc2-c2ccc(F)cc2)cc1, the “fiber score / MBP score” value ([1]; 1 µM) was 0.92 and the myelination ([2]; 1 µM) was 8.65 (inactive).
Cc1ccc(Cl)c(Nc2ccccc2C(=O)O)c1Cl [Meclofenamic acid] was tested, and the “fiber score / MBP score” value ([1]; 1 µM) was 0.788, the “fiber score / MBP score” value ([1]; 5 µM) was 0.864 and the myelination ([2]; 1 µM) was -26 (inactive). The myelination ([2]; 5 µM) was -2.96 (inactive).
In the case of CO/N=C(\C(=O)N[C@@H]1C(=O)N2C(C(=O)O)=C(COC(N)=O)CS[C@H]12)c1ccco1 [Cefuroxime], the “fiber score / MBP score” value ([1]; 1 µM) is reported as 0.749, the “fiber score / MBP score” value ([1]; 5 µM) is reported as 0.663 and the myelination ([2]; 1 µM) is reported as -44.2 (inactive). The myelination ([2]; 5 µM) was -51.7 (inactive).
Cc1cnc(C(=O)NCCc2ccc(S(=O)(=O)NC(=O)NC3CCCCC3)cc2)cn1 [Glipizide] was tested, and the “fiber score / MBP score” value ([1]; 1 µM) was 1.13, the “fiber score / MBP score” value ([1]; 5 µM) was 0.658 and the myelination ([2]; 1 µM) was 2.75 (inactive). For the same compound, the myelination ([2]; 5 µM) was -12.8 (inactive).
CCN(CC)CCNC(=O)c1ccc(N)cc1 [Procainamide] was tested, and the “fiber score / MBP score” value ([1]; 1 µM) was 0.82, the “fiber score / MBP score” value ([1]; 5 µM) was 1.19 and the myelination ([2]; 1 µM) was -8.23 (inactive). For the same compound, the myelination ([2]; 5 µM) was 4.78 (inactive).
For CCN(CC)CCOC(=O)c1ccc(N)cc1 [Procaine], the “fiber score / MBP score” value ([1]; 1 µM) was 1.09, the “fiber score / MBP score” value ([1]; 5 µM) was 1.47 and the myelination ([2]; 1 µM) was 6.68 (inactive). For the same compound, the myelination ([2]; 5 µM) was 23.1 (inactive).
For CCCC(CCC)C(=O)O [Valproic Acid], the “fiber score / MBP score” value ([1]; 1 µM) was 0.837, the “fiber score / MBP score” value ([1]; 5 µM) was 0.944 and the myelination ([2]; 1 µM) was -6.19 (inactive). The myelination ([2]; 5 µM) was -3.27 (inactive).
With CCN1CCCC1CNC(=O)c1cc(S(=O)(=O)CC)ccc1OC (configuration not stated) [Sultopride] the “fiber score / MBP score” value ([1]; 1 µM) was 0.758, the “fiber score / MBP score” value ([1]; 5 µM) was 0.461 and the myelination ([2]; 1 µM) was -20.9 (inactive). The myelination ([2]; 5 µM) was -59.3 (inactive).
CC[C@H]1OC(=O)[C@H](C)[C@@H](O[C@H]2C[C@@](C)(OC)[C@@H](O)[C@H](C)O2)[C@H](C)[C@@H](O[C@@H]2O[C@H](C)C[C@H](N(C)C)[C@H]2O)[C@](C)(O)C[C@@H](C)C(=O)[C@H](C)[C@@H](O)[C@]1(C)O [Erythromycin] was tested, and the “fiber score / MBP score” value ([1]; 1 µM) was 0.767 and the myelination ([2]; 1 µM) was -11.1 (inactive).
For COc1ccc(C(=O)NCc2ccc(OCCN(C)C)cc2)cc1OC [Itopride], the “fiber score / MBP score” value ([1]; 1 µM) was 0.63, the “fiber score / MBP score” value ([1]; 5 µM) was 0.693 and the myelination ([2]; 1 µM) was -10.9 (inactive). For the same compound, the myelination ([2]; 5 µM) was -10.7 (inactive).
In the case of CC1(C)O[C@@H]2C[C@H]3[C@@H]4CCC5=CC(=O)C=C[C@]5(C)[C@@]4(F)[C@@H](O)C[C@]3(C)[C@]2(C(=O)CO)O1 [Azmacort], the “fiber score / MBP score” value ([1]; 1 µM) is reported as 0.687 and the myelination ([2]; 1 µM) is reported as -5.49 (inactive).
Cc1ccsc1C(=CCCN1CCC[C@@H](C(=O)O)C1)c1sccc1C [Tiagabine] was tested, and the “fiber score / MBP score” value ([1]; 1 µM) was 0.656, the “fiber score / MBP score” value ([1]; 5 µM) was 0.716 and the myelination ([2]; 1 µM) was -23.8 (inactive). The myelination ([2]; 5 µM) was -16.6 (inactive).
